Assay outcomes (PubChem BioAssay)
NPC1 prom act = NPC1 promoter activation | Huh7 NPC1 promoter luciferase reporter, 24 h | Potency, µM (top dose mostly 9.22 µM), for the others: at the highest dose activation, hits mostly activators | hit rate 2.4% among 320,000 | AID 485313; also: % of control where 0% means no effect; nearly all actives have a fitted effect of over 60% in size
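Huh7 cells stably carrying NPC1 promoter–luciferase, plated in Opti-MEM with 10% FBS for 2 h, were exposed to compound in DMSO for 24 h at 37 °C; luciferase reagent was added for 10 min and luminescence read.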
FLuc modulator = counter-screen for miR-21 project: firefly luciferase inhibitors or activators. AID 588342. Potency, µM (highest dose often 57.5 µM), for the others: at the top dose activity change, negative = inhibition, actives largely listed as inhibitors. hit rate 6.9% among 360,000. purified FLuc, Km substrates, luminescence inhibition. P08659;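 also: plate controls were vehicle for no effect and reference inhibitor for full effect; nearly all actives have a fitted effect of over 55% in size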
Target sequence (P08659 whole entry, looked up): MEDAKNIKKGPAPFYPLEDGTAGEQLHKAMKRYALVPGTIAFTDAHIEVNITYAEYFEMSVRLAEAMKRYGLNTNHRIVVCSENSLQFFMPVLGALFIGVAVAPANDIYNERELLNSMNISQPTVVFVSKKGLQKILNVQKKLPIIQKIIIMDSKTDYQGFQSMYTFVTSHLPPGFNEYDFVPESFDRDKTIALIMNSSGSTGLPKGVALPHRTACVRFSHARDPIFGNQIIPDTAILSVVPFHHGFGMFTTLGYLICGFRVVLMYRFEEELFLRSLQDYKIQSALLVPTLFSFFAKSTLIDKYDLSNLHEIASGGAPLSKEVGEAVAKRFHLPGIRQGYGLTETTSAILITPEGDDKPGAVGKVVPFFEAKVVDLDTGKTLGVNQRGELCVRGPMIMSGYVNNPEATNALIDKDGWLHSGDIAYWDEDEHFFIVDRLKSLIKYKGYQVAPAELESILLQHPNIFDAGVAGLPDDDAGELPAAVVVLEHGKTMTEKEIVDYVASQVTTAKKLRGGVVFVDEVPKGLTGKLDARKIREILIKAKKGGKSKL
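Biochemical qHTS of compounds, final roughly 60 µM downward over six points, against 10 nM purified firefly luciferase using Km concentrations of substrates (10 uM D-luciferin, 10 uM ATP) in Tris acetate pH 7.5 buffer; luminescence output.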
Rab9 promoter act = Rab9 promoter activation; Huh7 Rab9 promoter-luciferase reporter, luminescence, 24 h; hit rate 2.8% among 320,000; Potency, µM (titrated, usually from 9.22 µM), for the others: top-dose activation, negative = inhibition, actives largely listed as activators; also: % of control where 0% means no effect; nearly all actives have a fitted effect of over 60% in size
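Cells were plated at 1500 per well in reduced-serum medium with 10% FBS and left 2 h. Compound in DMSO was then added for 24 h at 37 °C. Reporter signal was read by luminescence after 10 min with luciferase detection reagent.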
ELG1 repair inh = inhibitors of ELG1-dependent DNA repair in HEK293T cells. HEK293T ELG1-luciferase reporter, luminescence, 16 h; DNA damage induced by 5-fluorouridine. Potency, µM (series often up to 46.1 µM), for the others: top-dose activity change, negative = inhibition, usual class: inhibitors. hit rate 2.3% among 330,000. AID 504467; also: % is scaled to controls: 0 for no effect and ±100 for the full control effect; nearly all actives have a fitted effect of over 55% in size
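Overnight (16 hr) co-exposure of 2,000 cells/well to 5-fluorouridine and compound at 37 °C preceded detection. Luciferase was quantified via ONE-Glo luminescence; loss of signal denotes inhibition.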
SMN2 splice enh = increases expression of the SMN2 splice variant | HEK293 SMN2-luciferase splicing reporter, luminescence, 30-36 h | Potency, µM (highest dose often 46.1 µM), for inactives: at the highest dose activity change, positive = activation, actives largely listed as activators | hit rate 2.8% among 210,000; also: % of control where 0% means no effect; nearly all actives have a fitted effect of over 55% in size
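qHTS luciferase splicing reporter: luminescence rises when SMN2 exon 7 is included in transfected HEK293 cells. Compound exposure lasted 30-36 h at 37C, with 4.5 mM final sodium butyrate as control, followed by a ONE-Glo read.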
ELG1 genotox = induces genotoxicity in HEK293T cells with luciferase-tagged ELG1; hit rate 1.3% among 330,000; HEK293T ELG1-luciferase reporter, luminescence, 16 h; Potency, µM (titrated, usually from 46 µM), for the others: at the top dose activity change, positive = activation, hits mostly activators; AID 504466; also: % of control where 0% means no effect; nearly all actives have a fitted effect of over 60% in size
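ELG1-luciferase HEK293T cells, 2,000/well; compound pinned in; 16 hr, 37 °C, 5% CO2; ONE-Glo, 30 min RT; luminescence on CCD imager.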
The depositor's hits bear a star; ? = inconclusive; / = no result given; [ ] = another dose, or the depositor's remark. In the library only some 9.4% were active in any assay of this set; here they are far more common. Calls follow the shape of the dose curve; as a rule, active = well fitted curve in the direction sought with a large enough effect; inconclusive = small, poorly fitted or top-dose-only effect, or another doubt; inactive = no such curve, though single readings can be large; an effect the other way counts as inactive or inconclusive. Potency is read from the fitted curve at half-maximal effect.

SMILES	NPC1 prom act	FLuc modulator	Rab9 promoter act	ELG1 repair inh	SMN2 splice enh	ELG1 genotox
CCOC(=O)c1c(N)n(Cc2ccc(OC)cc2)c2nc3ccccc3nc12	-3%	5%	-4%	?	8%	0%
O=C1C(=O)c2cccc3cccc1c23	-10%	1%	13%	-6%	-15%	?
COCCO[C@H]1CC[C@@]2(C)C(=CCC3C2CC[C@@]2(C)C3CC[C@]2(C)O)C1 (some centres undefined)	/	/	/	18µM*	/	-5%
c1ccc(CCN2CCCCCC2)nc1	/	/	/	/	-9%[9.22 µM]	/
O=C(O)[C@@H](O)[C@@H](O)C1[O][Sb][O][C@@H]1CO (some centres undefined)	/	/	/	/	-10%[9.22 µM]	/
O=C1NC(=S)N(c2ccc(F)cc2)C(=O)/C1=C\c1ccoc1	-1%	24µM*	-6%	1%	/	0%
CN1CCN(c2ccc([N+](=O)[O-])c3no[n+]([O-])c23)CC1	-32%	?	-46%	3.3µM*	/	-13%
O=C(COC(=O)Cc1ccccc1)Nc1cc(S(=O)(=O)N2CCCCC2)ccc1Cl	-1%	-10%	-6%	8%	/	-1%
Cc1ccccc1[N+](=O)[O-]	1%	0%	5%	22%	10%	1%
Cc1ccc(/C=C2\C(=O)NC(=S)N(c3cccc(F)c3)C2=O)o1	-3%	17µM*	-1%	8%	/	0%
O=C1C(=O)c2ccccc2-c2ccccc21	-46%	-9%	-33%	7.3µM*	-106%	-23%
O=C(Oc1c(Cl)cc(Cl)c2ccccc12)N1CCCCC1	6%	?	0%	?	-13%	?
COc1ccc(-[n+]2c(-c3ccccc3)cc(-c3ccc(C)cc3)cc2-c2ccccc2)cc1	-43%	0%	-53%	3.7µM*	/	-11%
O=C(Oc1ccc2ccc(OC(=O)N3CCCCCC3)cc2c1)N1CCCCCC1	15%	13µM*	13%	?	-36%	?
CN(C)c1ccc2c(c1)N=C(c1ccco1)OP2(=S)N1CCOCC1 (centres undefined)	5%	15µM*	26%	?	18%	?
Cc1c(C(=O)N2CCC3(CC2)OCCO3)sc2ncnc(N3CCN(c4ccccn4)CC3)c12	0%	-2%	-2%	3.7µM*	-38%	-28%
CN1C(=O)/C(=C/c2ccc(Cl)s2)C(=O)NC1=S	0%	?	6%	24%	/	17%
COc1ccc(N2C(=O)/C(=C/c3ccc(C)o3)C(=O)NC2=S)cc1	0%	?	0%	25%	/	0%
COc1cc(/C=N/NC(=O)CN2CCCCC2)ccc1OCc1ccccc1	-2%	12µM*	-2%	?	?	?
COC(=O)c1cc2c(cn1)[nH]c1ccccc12	/	/	/	/	19%	/
COCCCNC(=O)c1c(N)n(Cc2ccco2)c2nc3ccccc3nc12	-1%	-10%	-6%	?	/	-6%
O=C(Nc1ccc2c(c1)OCO2)c1cccn(Cc2ccccc2)c1=O	/	17µM*	/	/	/	/
Cc1ccc(/C=C/C(=O)C2C(=O)c3ccccc3C2=O)cc1	?	0.19µM*	?	?	10µM*	?
CN(C(=O)Oc1ccc(Cl)c2cccnc12)c1ccccc1	-2%	-8%	-1%	-2%	-16%	-3%
C[C@H](CC(C#N)(c1ccccc1)c1ccccc1)N1CCCCC1	/	/	/	/	-16%[9.22 µM]	/
SMILES	NPC1 prom act	FLuc modulator	Rab9 promoter act	ELG1 repair inh	SMN2 splice enh	ELG1 genotox
Cc1cccc(Cn2cccc(C(=O)Nc3ccc(F)cc3F)c2=O)c1	/	-3%	/	/	/	/
NC(N)=NCCN=C(N)N	/	/	/	/	-2%[9.22 µM]	/
Cc1ccc(N)c(N)c1	-3%	5.4µM*	-1%	?	3.5µM*	?
O=c1c2ccccc2[se]n1-c1ccccc1	-9%[46.1 µM]	6µM*	14%[46.1 µM]	7%	-28%	5%
CCOC(=O)C1CCCN(C(=O)c2ccc3oc(Cc4ccccc4)nc3c2)C1 (centres undefined)	3.5µM*	12µM*	4.5µM*	?	/	?
C#C[C@]1(O)CC[C@H]2[C@@H]3CCC4=Cc5nc6nc7ccccc7n6cc5C[C@]4(C)[C@H]3CC[C@@]21C	-8%	-20%	-3%	7.9µM*	/	-23%
CC(C)(C)NC(=O)N1c2ccccc2Sc2ccccc21	-4%	0%	-5%	?	/	0%
COc1ccc(N2C(=O)/C(=C/c3cc(C)n(-c4ccc(C)cn4)c3C)C(=O)NC2=S)c(OC)c1	-1%	27µM*	-14%	?	8%	13%
Cc1ccc(OCC(=O)N/N=C\c2ccc(O)c([N+](=O)[O-])c2)c([N+](=O)[O-])c1	1%	27µM*	-3%	-24%	-11%	1%
O=C(Nc1ccccc1F)Oc1cccc(OC(=O)Nc2ccccc2F)c1	3.5µM*	17µM*	2.8µM*	?	/	10%
CNc1ccc2oc(C[C@@H]3OC4(CC[C@@H]3C)O[C@H]([C@@H](C)C(=O)c3ccc[nH]3)[C@H](C)C[C@H]4C)nc2c1C(=O)O (some centres undefined)	/	/	/	/	-104%	/
O=C(N1CCOCC1)C1(c2ccccc2)CCNCC1	/	/	/	/	-13%[9.22 µM]	/
CCCSC(=O)Cl	/	/	/	/	1%	/
CCOC(=O)c1cc2c(cn1)[nH]c1ccccc12	?	15µM*	19%	?	?	17%
Nc1c2c(nc3sc4c(c13)CCCC4)CCCCC2	2.8µM*	1.9µM*	2.2µM*	?	8.9µM*	14%
Cc1ccc2cccc(OC(=O)N3CCCC3)c2n1	-4%	3%	-3%[1.84 µM]	19%	-3%	2%
Cc1ccc(Cn2nc(C(=O)Nc3ccc(Br)cc3)cc2C)cc1	-13%	9.5µM*	-11%	?	/	21µM*
CC(C)(C)n1cccc1/C=C1\C(=O)NC(=O)N(c2ccccc2)C1=O	2%	24µM*	-2%	6%	-22%	1%
C/C(=N\NC(=O)c1ccccc1O)c1c(O)n(C2CCCCC2)c(=O)[nH]c1=O	2%	27µM*	-1%	?	/	5%
CCCNC(=O)c1c(N)n(Cc2ccco2)c2nc3ccccc3nc12	2%	-1%	0%	23µM*	6%	-9%
C=C(C)c1ccccc1 (tested in a mixture with another compound)	/	/	/	/	-5%[9.22 µM]	/
O=C1NC(=O)N(c2ccccc2)C(=O)/C1=C/c1ccc2c(c1)Cc1ccccc1-2	-5%	21µM*	1%	27%	11%	8%
O=C(C1CC(c2ccc(Cl)c(Cl)c2)=NO1)N1CCC2(CC1)OCCO2 (centres undefined)	2.2µM*	15µM*	2µM*	?	13µM*	7.3µM*
